A short description of assay [1]: qHTS assay to identify small molecule antagonists of the thyroid receptor (TR) signaling pathway - cell viability counter screen (AID 743064). Note: nearly all actives have a fitted effect of over 50% in size. Put shortly:
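Plate GH3.TRE-Luc cells; incubate 4 h at 37 °C; add compound, then T3 to 1 nM final; incubate 23.5 h; add CellTiter-Fluor; incubate 30 min at 37 °C, 5% CO2; read fluorescence.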

Assay [2] can be described thus: qHTS assay to identify small molecule antagonists of the thyroid receptor (TR) signaling pathway (AID 743065). Note: series mostly up to about 70 µM; nearly all actives have a fitted effect of over 55% in size. The essentials:
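GH3.TRE-Luc rat pituitary cells (two TREs driving luciferase) were dosed with compound, then stimulated with 1 nM T3 (final) for 23.5 h at 37 C. ONE-Glo luminescence was the read-out, with CellTiter-Fluor fluorescence as the cytotoxicity counter-screen.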

The subject of assay [3] is thyroid hormone receptor (rat, GH3 cells). The experiment in a line: qHTS assay to identify small molecule agonists of the thyroid receptor (TR) signaling pathway (AID 743066; calls by dose curve).
Assay [4] concerns the target Estrogen receptor (Homo sapiens) (UniProt P03372). Put plainly: qHTS assay to identify small molecule antagonists of the estrogen receptor alpha (ER-alpha) signaling pathway (AID 743069; active = well fitted curve in the direction sought with a large enough effect in the signal ratio in the repeat runs, not every such curve was filed as active; the % refers to the signal ratio). The essentials: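 Beta-lactamase FRET fluorescence is read after 2 hr at room temperature with LiveBLAzer B/G substrate. Before that, ER-alpha-bla HEK293 cells sit 4 hr after plating, then receive compound plus 17beta-estradiol and incubate 18 hr at 37C.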

Assay [5] in a line: qHTS assay to identify small molecule antagonists of the estrogen receptor alpha (ER-alpha) signaling pathway - cell viability counter screen (AID 743074; calls by dose curve;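 note: HEK293 cells carrying ER-alpha-UAS-bla reporter stimulated with 17beta-estradiol; nearly all actives have a fitted effect of over 45% in size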).
Assay [6] addresses Estrogen receptor (Homo sapiens) (UniProt P03372). The experiment in a line: qHTS assay to identify small molecule agonists of the estrogen receptor alpha (ER-alpha) signaling pathway (AID 743075; calls by dose curve;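 note: HEK293 GripTite cells with ER-alpha and UAS-driven beta-lactamase reporter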).
The target is the same in assay [7]. The experiment in a line: qHTS assay to identify small molecule agonists of the estrogen receptor alpha (ER-alpha) signaling pathway using the BG1 cell line (AID 743079). Note: nearly all actives have a fitted effect of over 20% in size. Note: potency is the fitted concentration of half-maximal effect.
A short description of assay [8]: qHTS assay to identify small molecule antagonists of the estrogen receptor alpha (ER-alpha) signaling pathway using the BG1 cell line (AID 743080; calls by dose curve;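 note: BG1 cells stimulated with 17beta-estradiol alongside compound; series mostly up to about 70 µM; nearly all actives have a fitted effect of over 25% in size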). The essentials: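 Seeding, 24 h rest, compound transfer from DMSO, 17beta-estradiol addition, 21.5 h incubation, CellTiter-Fluor (30 min, 37 C), then ONE-Glo (30 min, room temperature): this sequence was run on BG1-Luc-4E2 reporter cells.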

Assay [9] is described as follows: qHTS assay to identify small molecule antagonists of the estrogen receptor alpha (ER-alpha) signaling pathway using the BG1 cell line - cell viability counter screen (AID 743081).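 Note: compound given together with 17beta-estradiol as the ER stimulus; series mostly up to about 70 µM; nearly all actives have a fitted effect of over 45% in size.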
Another assay concerns the target Aromatase (Homo sapiens) (UniProt P11511). Put plainly: qHTS assay to identify aromatase inhibitors (AID 743083). Note: series mostly up to about 70 µM; nearly all actives have a fitted effect of over 55% in size.
Assay [10] is described as follows: qHTS assay to identify aromatase inhibitors - cell viability counter screen (AID 743084).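 Note: cells stimulated with testosterone during compound exposure; nearly all actives have a fitted effect of over 55% in size.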
In assay [11] the target is Aryl hydrocarbon receptor (Homo sapiens) (UniProt P35869). The experiment in a line: qHTS assay to identify small molecule that activate the aryl hydrocarbon receptor (AhR) signaling pathway (AID 743085).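 Note: HG2L7.5c1 human HepG2 liver cells with stably integrated DRE-driven firefly reporter; series mostly up to about 70 µM; nearly all actives have a fitted effect of over 15% in size.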 The essentials: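 Steps: seed HepG2-AhR-luc cells; allow 5 h at 37C; pin-transfer test compound or vehicle; incubate 24 h at 37C; add viability dye (30 min, 37C) and read fluorescence; add luciferase substrate (30 min, RT) and read luminescence.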
Aryl hydrocarbon receptor (Homo sapiens), sequence (P35869 whole entry, looked up): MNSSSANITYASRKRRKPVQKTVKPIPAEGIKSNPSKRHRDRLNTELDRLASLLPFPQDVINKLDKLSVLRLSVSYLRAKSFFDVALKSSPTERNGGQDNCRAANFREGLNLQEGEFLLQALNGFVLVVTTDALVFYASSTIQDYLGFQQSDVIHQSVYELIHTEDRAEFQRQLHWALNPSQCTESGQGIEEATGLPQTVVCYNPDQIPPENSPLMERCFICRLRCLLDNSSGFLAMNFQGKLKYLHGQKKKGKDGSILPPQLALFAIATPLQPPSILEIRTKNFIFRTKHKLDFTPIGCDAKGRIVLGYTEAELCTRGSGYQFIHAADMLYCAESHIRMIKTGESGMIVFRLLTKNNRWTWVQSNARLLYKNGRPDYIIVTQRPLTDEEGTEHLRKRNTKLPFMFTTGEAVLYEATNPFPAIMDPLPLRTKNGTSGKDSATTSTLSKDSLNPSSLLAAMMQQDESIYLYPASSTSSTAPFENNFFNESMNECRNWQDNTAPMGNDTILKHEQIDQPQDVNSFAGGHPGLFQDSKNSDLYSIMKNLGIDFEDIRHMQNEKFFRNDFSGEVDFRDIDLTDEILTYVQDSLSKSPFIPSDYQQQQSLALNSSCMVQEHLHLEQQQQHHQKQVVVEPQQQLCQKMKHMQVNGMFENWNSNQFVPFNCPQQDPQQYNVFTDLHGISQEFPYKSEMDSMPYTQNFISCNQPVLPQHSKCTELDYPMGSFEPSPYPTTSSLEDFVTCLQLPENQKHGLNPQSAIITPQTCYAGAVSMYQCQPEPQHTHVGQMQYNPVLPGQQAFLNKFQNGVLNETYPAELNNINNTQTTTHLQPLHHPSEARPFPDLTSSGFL

The nature of assay [12]: qHTS assay to identify small molecule that activate the aryl hydrocarbon receptor (AhR) signaling pathway - cell viability counter screen (AID 743086).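 Note: HepG2 liver cells carrying the AhR DRE luciferase reporter; series mostly up to about 70 µM; nearly all actives have a fitted effect of over 45% in size.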 The essentials:
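HepG2-AhR-luc (HG2L7.5c1) cells, 4000/well, treated 24 h at 37 C with compound; viability measured as CellTiter-Fluor fluorescence after 30 min in the same wells as the luciferase read.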

Assay [13] is described as follows: qHTS assay to identify small molecule antagonists of the peroxisome proliferator-activated receptor gamma (PPARg) signaling pathway - cell viability counter screen (AID 743194). Note: nearly all actives have a fitted effect of over 55% in size. The essentials: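 Cytotoxicity counter screen in PPARg-bla HEK293H cells, same wells as reporter assay. Compounds plus 50 nM rosiglitazone (final) for 17 h at 37 C, then viability read by CellTiter-Glo luminescence.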

Assay [14] can be described thus: qHTS assay for small molecule agonists of the antioxidant response element (ARE) signaling pathway (AID 743202; active = well fitted activation curve with a large enough effect in the signal ratio in the repeat runs, not every such curve was filed as active; the % refers to the signal ratio). The essentials:
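HepG2 ARE-bla reporter line, 2,000 cells/well; 5 h preincubation 37 C/5% CO2; compound (DMSO) 16 h 37 C; B/G FRET substrate 2 h RT; fluorescence intensity.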

Assay [15] can be described thus: qHTS assay for small molecule agonists of the antioxidant response element (ARE) signaling pathway - cell viability counter screen (AID 743203; calls by dose curve; note: nearly all actives have a fitted effect of over 55% in size). The essentials: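 Luminescence read-out (CellTiter-Glo, 30 min at room temperature) measured cell viability in the same wells as the ARE beta-lactamase reporter. HepG2 ARE-bla cells were treated with compounds for 16 hrs at 37C/5% CO2.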

Assay [16] is described as follows: qHTS assay for small molecule activators of the heat shock response signaling pathway - cell viability counter screen (AID 743209). Note: nearly all actives have a fitted effect of over 50% in size. Put shortly: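 HSE-bla HeLa; 1500 cells/well; overnight 37 C, 5% CO2; compound 5 h 37 C; LiveBLAzer B/G substrate 2.5 h RT; CellTiter-Glo 30 min RT; luminescence.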
The target of assay [17] is Peroxisome proliferator-activated receptor gamma (Homo sapiens) (UniProt P37231). Put plainly: qHTS assay to identify small molecule agonists of the peroxisome proliferator-activated receptor gamma (PPARg) signaling pathway (AID 743094; active = well fitted activation curve with a large enough effect in the signal ratio in the repeat runs, not every such curve was filed as active; the % refers to the signal ratio). Put shortly: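 HEK293H PPARg-bla cells, 5 h settle at 37C/5% CO2; compound (DMSO) 17 h, 37C; B/G FRET substrate 1 h RT; fluorescence intensity read-out. qHTS format.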
Peroxisome proliferator-activated receptor gamma (Homo sapiens), sequence (P37231 whole entry, looked up): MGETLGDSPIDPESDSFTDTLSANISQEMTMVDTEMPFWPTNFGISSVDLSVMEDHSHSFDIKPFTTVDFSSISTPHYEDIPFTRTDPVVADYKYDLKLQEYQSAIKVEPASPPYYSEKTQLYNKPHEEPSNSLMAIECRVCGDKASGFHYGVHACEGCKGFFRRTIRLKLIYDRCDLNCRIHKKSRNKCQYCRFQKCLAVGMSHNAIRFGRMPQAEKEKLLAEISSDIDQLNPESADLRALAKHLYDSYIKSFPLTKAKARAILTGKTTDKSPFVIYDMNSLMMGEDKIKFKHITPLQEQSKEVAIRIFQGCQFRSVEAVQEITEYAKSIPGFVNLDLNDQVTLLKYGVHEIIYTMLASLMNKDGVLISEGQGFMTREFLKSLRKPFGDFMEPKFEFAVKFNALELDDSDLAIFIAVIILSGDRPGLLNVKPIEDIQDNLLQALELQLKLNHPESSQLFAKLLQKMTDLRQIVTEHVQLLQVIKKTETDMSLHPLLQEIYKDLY

Assay [18] shares this target. The experiment in a line: qHTS assay to identify small molecule antagonists of the peroxisome proliferator-activated receptor gamma (PPARg) signaling pathway (AID 743191; calls by dose curve; note: series mostly up to about 63 µM; nearly all actives have a fitted effect of over 30% in size). The essentials:
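GeneBLAzer PPARg UAS-bla HEK293H cells, 5 h post-plating, exposed to compounds 17 h at 37C. LiveBLAzer B/G FRET substrate added for 1 h at room temperature; beta-lactamase reporter read by fluorescence intensity.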

Assay [19] in a line: qHTS assay for small molecule activators of the heat shock response signaling pathway (AID 743210; active = well fitted activation curve with a large enough effect in the signal ratio in the repeat runs, with a control signal flat, not every such curve was filed as active; the % refers to the signal ratio;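 note: HeLa cells with beta-lactamase reporter driven by heat shock elements; series mostly up to about 63 µM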). The essentials:
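Beta-lactamase reporter read-out: FRET substrate fluorescence after 2.5 h at RT, following 5 h compound treatment at 37 C of HeLa cells carrying HSE-driven bla reporter; quantitative HTS format.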

Inconclusive results are not listed. Unmarked numbers belong to inactive results. Active and inactive are the calls of the source. Unless noted, calls come from the whole dose curve; as a rule, active = well fitted curve in the direction sought with a large enough effect in the repeat runs; inconclusive = weak or mixed curves; inactive = no such curve, though single readings can be large; an effect the other way counts as inactive or inconclusive.

Aromatase (Homo sapiens), sequence (P11511 whole entry, looked up): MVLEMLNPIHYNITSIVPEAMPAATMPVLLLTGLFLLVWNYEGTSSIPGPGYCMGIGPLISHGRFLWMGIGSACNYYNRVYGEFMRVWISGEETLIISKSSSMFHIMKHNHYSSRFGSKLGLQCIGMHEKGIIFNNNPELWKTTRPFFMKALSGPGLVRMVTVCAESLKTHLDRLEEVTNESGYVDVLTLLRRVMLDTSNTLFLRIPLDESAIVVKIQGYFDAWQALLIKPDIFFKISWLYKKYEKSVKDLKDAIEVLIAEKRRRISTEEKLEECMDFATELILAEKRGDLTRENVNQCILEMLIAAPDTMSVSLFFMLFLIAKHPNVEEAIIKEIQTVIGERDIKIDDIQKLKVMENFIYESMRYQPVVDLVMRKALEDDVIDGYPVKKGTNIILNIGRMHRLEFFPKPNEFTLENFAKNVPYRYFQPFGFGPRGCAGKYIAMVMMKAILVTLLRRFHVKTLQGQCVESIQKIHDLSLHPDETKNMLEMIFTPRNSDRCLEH
Estrogen receptor (Homo sapiens), sequence (P03372 whole entry, looked up): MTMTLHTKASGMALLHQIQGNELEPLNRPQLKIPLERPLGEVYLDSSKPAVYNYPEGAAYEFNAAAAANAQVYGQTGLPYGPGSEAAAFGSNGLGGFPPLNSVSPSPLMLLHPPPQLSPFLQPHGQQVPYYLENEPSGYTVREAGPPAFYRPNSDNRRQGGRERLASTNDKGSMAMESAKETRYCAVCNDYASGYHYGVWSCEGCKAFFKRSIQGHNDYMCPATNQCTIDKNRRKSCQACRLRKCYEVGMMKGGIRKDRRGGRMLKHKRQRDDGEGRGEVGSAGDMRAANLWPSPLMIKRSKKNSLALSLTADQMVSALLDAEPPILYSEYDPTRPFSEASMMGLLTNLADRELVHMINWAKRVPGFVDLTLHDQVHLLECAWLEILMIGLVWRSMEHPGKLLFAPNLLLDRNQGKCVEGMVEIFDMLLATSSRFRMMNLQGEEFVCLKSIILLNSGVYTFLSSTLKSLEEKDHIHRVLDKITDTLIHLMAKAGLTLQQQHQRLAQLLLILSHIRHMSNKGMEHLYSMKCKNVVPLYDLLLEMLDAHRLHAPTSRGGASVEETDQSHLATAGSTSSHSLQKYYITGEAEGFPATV

Take `C[C@@H](O)C(=O)O`: the Potency result in [1], in assay [2], in [6], in [9], in assay [10] and in [11] was “inactive” throughout. In addition, the Potency entry in [12], in assay [14] and in [16] was “inactive” each time. Also, the compound was classed as inactive (in assay [3]; in [4]; in assay [5]; in assay [8]; with Aromatase (Homo sapiens); in [13]). For the same compound, the result in assay [15] was inactive. Further, the Potency in assay [7] was 48 µM (active).

`CCO[Si](CC)(OCC)OCC`: the Potency result in assay [1], in [2], in assay [6], in assay [7], in assay [9] and in [10] was “inactive” throughout. The Potency result in assay [11], in [12], in assay [14] and in assay [16] was “inactive” each time. For the same compound, the compound was classed as inactive (in [3]; in assay [4]; in assay [5]; with Aromatase (Homo sapiens); in assay [13]; in assay [15]).

In the case of `CC1(C)[C@H]2CC[C@](C)(C2)[C@H]1O`, the Potency entry in [1], in [2], in [6], in assay [7], in assay [9] and in assay [10] was “inactive” throughout. Besides, the Potency entry in assay [12], in assay [17], in assay [14] and in assay [16] was “inactive” throughout. Besides, the result (in [3]; in assay [4]; in assay [5]; with Aromatase (Homo sapiens); in [18]; in [13]) was inactive. Besides, the result in [15] and in assay [19] was inactive.

In the case of `N[C@@H](CSCCCO)C(=O)O`, the Potency entry in assay [1], in assay [2], in assay [6], in assay [7], in assay [9] and in assay [10] was “inactive” each time. Moreover, the Potency result in assay [12], in [17], in [14] and in assay [16] was “inactive” in each case. In addition, the result (in assay [3]; in assay [4]; in assay [5]; in the assay with Aromatase (Homo sapiens); in [13]; in assay [15]) was inactive.

Turning to `Fc1ccccc1`, the Potency entry in assay [1], in [2], in assay [6], in assay [7], in assay [9] and in assay [10] was “inactive” in each case. Also, the Potency result in assay [12] and in assay [16] was “inactive” throughout. Besides, the result (in [3]; in [4]; in [5]; with Aromatase (Homo sapiens); in assay [13]; in assay [15]) was inactive.

In the case of `CSc1cnccn1`, the Potency entry in [1], in assay [2], in [6], in assay [7], in assay [9] and in assay [10] was “inactive” each time. The Potency entry in assay [11], in assay [12], in assay [17] and in assay [16] was “inactive” each time. Moreover, the call (in assay [3]; in assay [4]; in assay [5]; with Aromatase (Homo sapiens); in assay [18]; in [13]) was inactive. Also, the result in [15] and in [19] was inactive.

`O=C[O][Al]([O]C=O)[O]C=O`: the Potency entry in assay [1], in assay [2], in assay [6], in assay [7], in assay [9] and in assay [10] was “inactive” throughout. Further, the Potency result in [11], in assay [12], in assay [14] and in assay [16] was “inactive” throughout. Also, the compound was classed as inactive (in [3]; in [4]; in [5]; in assay [8]; with Aromatase (Homo sapiens); in assay [13]). The compound was classed as inactive in [15] and in assay [19].

For `COC(=O)c1ccccc1C(=O)O`, the Potency entry in assay [1], in [2], in assay [6], in assay [7], in [9] and in assay [10] was “inactive” in each case. Also, the Potency entry in assay [11], in assay [12], in [17], in assay [14] and in assay [16] was “inactive” in each case. In addition, the compound was classed as inactive (in [3]; in [4]; in [5]; in assay [8]; with Aromatase (Homo sapiens); in assay [13]). Besides, the outcome in assay [15] and in assay [19] was inactive.

As to `CCCCCc1cccc(=O)o1`, the Potency result in assay [1], in assay [2], in [6], in assay [7], in assay [9] and in assay [10] was “inactive” in each case. The Potency result in [12], in [17] and in assay [16] was “inactive” in each case. Besides, the result (in assay [3]; in assay [4]; in assay [5]; in assay [8]; with Aromatase (Homo sapiens); in [13]) was inactive. The result in assay [15] and in [19] was inactive.

The values above are taken from PubChem BioAssay (Tox21).
